Test results published in PubChem BioAssay (NCATS).
Active and inactive are the calls of the source. Calls come from the whole dose curve; as a rule, active = well fitted curve in the direction sought with a large enough effect; inconclusive = small, poorly fitted or top-dose-only effect, or another doubt; inactive = no such curve, though single readings can be large or run the other way.

assay: Cellular Toxicity (caspase-3) HUV-EC-C (AID 656); conditions: HUV-EC-C cells, caspase-3 activation (apoptosis), vehicle = 0, 100 µM tamoxifen = 100%; series mostly up to 92.2 µM;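 note: cells exposed to compound for 16 h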
Procedure, shortened: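 Read-out: luminescence proportional to caspase 3/7 activity, measured 20 min after adding Caspase-Glo 3/7 reagent. Cells (HUV-EC-C) had received compound for 16 hr at 37°C. Increases relative to DMSO and 100 uM tamoxifen gave concentration-response AC50 values.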

SMILES	outcome
Cc1ccccc1C#N	inactive
CCC=O	inactive
Oc1c(Cl)ccc(Cl)c1Cl	inactive
Cc1ccccc1C=O	inactive
CN(C)c1cccc(O)c1	inactive
Cc1ccc(S(=O)(=O)NC2CCCCC2)cc1	inactive
CCOC(=O)OCC	inactive
CC(C)(O)CCC(C)(C)O	inactive
O=Cc1ccccc1Cl	inactive
CCCCCCCCC/C=C/CC1CC(=O)OC1=O (stereo not given)	inactive
Cc1ccc2cccnc2c1	inactive
O=Cc1ccc(CO)o1	inactive
CCCC(Cl)CCCC(Cl)CCC(Cl)CCC(Cl)CCC(Cl)CCCC(Cl)CCC (stereo not given)	inactive
Cc1ccc(C)o1	inactive
CCCCN(CCO)CCCC	inactive
C=C(C)C(=O)OCCCCCC	inactive
CCOc1cccc(N)c1	inactive
COC(=O)CCCC(=O)OC	inactive
O=C1CCCCC1	inactive
NC(=O)NC(N)=O	inactive

SMILES	outcome
CCOCCOCC	inactive
CC(C)N=C=NC(C)C	inactive
CC(C)=CCl	inactive
CCC(C)(C)C(=O)O	inactive
Cc1ccc(C)c(N)c1	inactive
CN(C)CCCCl	inactive
CCCCOCCOCCOCCCC	inactive
CC/C=C/C#N	inactive
Cc1cccc2cccnc12	inactive
Cc1ccccc1C(=O)O	inactive
C/C(C=O)=C/c1ccccc1	inactive
O=[N+]([O-])c1c(Cl)cc(Cl)cc1Cl	inactive
CC(=O)OC(C)=O	inactive
CNC(=O)c1ccccc1	inactive
O=Cc1c(Cl)cccc1Cl	inactive
c1ccc(Oc2ccccc2)cc1	inactive
Clc1cc(Cl)cc(Cl)c1	inactive
Cc1ccc(C(C)(C)C)cc1	inactive
C=C(C)C(=O)OCC(C)O (stereo not given)	inactive
O=C(O)c1cc(Cl)cc(Cl)c1	inactive
